Source: PubChem BioAssay AID2673 (National Center for Advancing Translational Sciences (NCATS), 2010)
Inconclusive results are not listed. Entries that show only a call come without a potency. Activity calls are given as the source filed them. The call rests on the fitted dose curve; in most records, active means well fitted activation curve with a large enough effect; inconclusive means small, poorly fitted or top-dose-only effect; inactive means no such curve, though single readings can be large or run the other way.

Experiment: qHTS Multiplex Assay to Identify Dual Action Probes in a Cell Model of Huntington: Cytoprotection confirmation (ATP)
Settings: PC12 HttQ103 induced, ATP luminescence 40 h; series mostly up to 46.1 µM
Summary of the method: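 Cell survival measured by luminescent ATP content (ATPlite) in tebufenozide-induced (100 nM) PC12 HTTQ103-GFP cells treated with compounds, in phenol red-free DMEM with equine and calf serum.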

| Compound | Potency |
| --- | --- |
| Cn1nnnc1Sc1ncnc2scc(-c3cccc(F)c3)c12 | 14.1 µM (active) |
| COc1ccc2cc3cc(C(=O)NCc4ccco4)oc3nc2c1 | inactive |
| Cn1nnnc1Sc1ncnc2scc(-c3ccccc3Cl)c12 | 31.6 µM (active) |
| CC(=O)c1cccc(-c2csc3ncnc(Sc4nnnn4C)c23)c1 | 10 µM (active) |
| COc1cccc(C(=O)Nc2ccc(F)c(F)c2F)c1 | inactive |
| COc1ccc(-c2[nH]ncc2-c2ccc3c(c2)OCCO3)c(O)c1 | inactive |
| CCOC(=O)c1sc2nc(N3CCOCC3)c3c(c2c1N)CC(C)(C)N(C)C3 | inactive |
| CN(C)CCCSc1ccccc1NC(=O)/C=C\c1ccccc1 | inactive |
| Cn1nnnc1Sc1ncnc2scc(-c3ccc[nH]3)c12 | 12.6 µM (active) |
| O=C(N/N=C/c1ccc(O)c(O)c1)c1ccc(CSc2cccc3cccnc23)cc1 | inactive |
| Fc1ccc(N2CCN(c3ncnc4nc[nH]c34)CC2)cc1 | inactive |
| CC(=O)c1n[nH]nc1NC(=O)c1ccccc1 | inactive |
| Cn1nnnc1Sc1ncnc2scc(-c3ccc(C#N)cc3)c12 | 10 µM (active) |
| CCC(=O)OCCCCCCOc1ccc(C(=O)O)cc1 | inactive |
| CC(C(=O)O)c1ccc(N2Cc3ccccc3C2=O)cc1 (centres undefined) | inactive |
| CCCn1nc([N+](=O)[O-])c(C(C#N)c2nc3ccccc3s2)c(Cl)c1=O (centres undefined) | inactive |
| O=C(NCN1C(=O)C2C3C=CC(C3)C2C1=O)Nc1ccccn1 (centres undefined) | inactive |
| Cc1ccccc1N=C(N)Nc1ccccc1C | inactive |
| O=C(O)/C=C/C(O)c1ccc(Cl)cc1 (centres undefined) | inactive |
